High-throughput results from PubChem BioAssay.
This is one part of a sample in which hits are shown more often than they occur.
Pf Dd2 growth: Plasmodium falciparum Dd2 growth inhibition; Potency, µM (top dose mostly 28.9 µM), for the others: top-dose activity, negative = inhibition, hits mostly inhibitors; P. falciparum Dd2 growth, SYBR Green, 72 h; 120,000 compounds, 4.3% hits; active means well fitted inhibition curve with a large enough effect;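 further: plate controls were DMSO vehicle for no effect and reference drug for full effect; nearly all actives have a fitted effect of over 65% in size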
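Infected erythrocytes (Dd2, 0.3% parasitemia, 2.5% hematocrit final) are added to compound in RPMI-1640/Albumax II medium, grown 72 h at 37C in low oxygen, then lysed with saponin/Triton-X containing SYBR Green and read by fluorescence.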
* = called active by the depositor; i = inactive; [ ] = another dose, or the depositor's remark. Potency means the concentration at half of the fitted maximal effect.

SMILES	Pf Dd2 growth
O=C(NCc1ccco1)[C@H]1CN2CCC1C[C@@H]2Cn1cc(CO)nn1 (stereo partly drawn)	23%[44.1 µM]
O=C1NC2(Cc3ccccc31)CN(C(=O)C1CCCC1)C2	3%[44.1 µM]
COCCN1CC(C(=O)N(C)Cc2cnn(-c3ccccc3C)c2)CCC1=O (stereo not drawn)	-1%
COCCNC(=O)[C@@H]1C[C@H](Oc2ccccc2)CN1C(=O)COc1ccccc1	6%
Cc1ccc(Nc2c(-c3ccccn3)nc3ccc(Br)cn23)cc1	-4%
CC(CCc1ccccc1)NC(=O)Cn1ncc2c3ccccc3n(Cc3ccccc3F)c2c1=O (stereo not drawn)	-16%
CN1CC(=O)N(C2CCCNCC2)Cc2c(NCC(C)(C)C)ncnc21 (stereo not drawn)	7%
COc1ccc(-c2noc(-c3cccn3CC(=O)Nc3cccc(C)c3)n2)cc1F	-5%
C=CCNC(=O)C1CCCN(S(=O)(=O)c2ccccc2)CCC(=O)NCC1 (stereo not drawn)	-6%
CN(C)C(=O)CN1CCCC(N2CCN(c3cccc(C(F)(F)F)c3)CC2)C1 (stereo not drawn)	-9%
COCCCNc1nc(NCc2cccc(Cl)c2)c2cnn(C)c2n1	-9%
Cc1ccc(NC(=O)N2CCC3(CC2)Oc2ccccc2C(=O)N3Cc2ccc(F)cc2)cc1	11µM*
O=C(C1CC1)N1CCC(N2C(=O)C(OCC3CC3)C23CCOCC3)CC1 (stereo not drawn)	6%
O=C(NCc1ccc2c(c1)OCO2)c1nc(-c2cccc(C(F)(F)F)c2)c2ccccn12	i
Fc1ccc(-c2ccc(CNCCSc3nnnn3-c3ccccc3)o2)cc1Cl	46%
COc1ccc(CCNC(=O)c2ccc3c(c2)N(Cc2ccccc2Cl)C(=O)c2ccccc2S3)cc1OC	11µM*
CC1CCN(c2nc3c(S(=O)(=O)c4ccccc4)nnn3c3ccc(Cl)cc23)CC1	1.1µM*
CCS(=O)(=O)Nc1ccc(C2(C(=O)NCc3ccccc3)CCCCC2)cc1	i
Cc1nn(CCC#N)c(C)c1[C@@H]1C=C[C@@H](NCc2ccc(F)cc2)C1	-16%[44.1 µM]
Cc1ccc(C)c(NC(=O)CSc2nc(-c3ccccc3)c(C#N)c(=O)[nH]2)c1	21%
CN1c2cc(C(=O)NCc3cccs3)ccc2C(=O)N2CCCCC21 (stereo not drawn)	i
COCCN1C(=O)[C@@H]2C[C@@H](CN2C2CCCC2)Oc2ccccc21	-30%[44.1 µM]
CS(=O)(=O)N1CCC(C2CCN(C(=O)C3CC=CC3)C2)CC1 (stereo not drawn)	-3%
COc1ccc(Cn2c(C(=O)O)c(CNC3CCCCC3)c3ccc(C)cc32)cc1	-18%
Fc1ccc(CN2CCC3(CC(c4cccc(C(F)(F)F)c4)=NO3)C2)cc1 (stereo not drawn)	10µM*
SMILES	Pf Dd2 growth
CN1CCN(C)c2cnc(-c3cnn(Cc4ccccc4)c3)cc2C1	i
CCc1ccccc1NC(=O)c1cc(S(=O)(=O)NC2CCCC2)ccc1F	-1%
Cc1ccc(Nc2c(-c3ccsc3)nc3c(C)cccn23)cc1	i
Cc1noc(C)c1-c1ccc(S(=O)(=O)N[C@@H]2[C@@H](N)[C@H]3CCO[C@H]32)s1	i
CCc1cnc(C)nc1N1CCN(Cc2ccccc2F)C(CCO)C1 (stereo not drawn)	-27%
Cc1cc(S(=O)(=O)N2CCCC(Cn3c(C)nc4cccnc43)C2)ccc1Cl (stereo not drawn)	-28%
Cc1ccc(C(=O)Nc2ccc(F)cc2)cc1S(=O)(=O)N1CCOCC1	i
COCCNC(=O)CC[C@]12CC[C@](C)(O)C[C@H]1C(C)(C)C[C@@H]2NC1CCN(C(C)=O)CC1	11%
COc1ccc(S(=O)(=O)NCC(c2ccc(N(C)C)cc2)N2CCOCC2)cc1 (stereo not drawn)	-16%
CCOc1ccccc1C(=O)Nc1ccc2nc3c(c(Nc4ccc(OC)c(OC)c4)c2c1)CCCC3	1.1µM*
COc1ccc(CNC(=O)C[C@@H]2C[C@H]3O[C@H](CNC4CCCC4)[C@@H](O)[C@H]3O2)cc1	-22%[44.1 µM]
CSc1cccc(NC(=O)O[C@@H]2CC[C@]3(C)C(CC[C@@H](O)[C@H]3CC(=O)NCc3ccccc3)[C@]2(C)CO)c1 (stereo partly drawn)	11µM*
CCOC(=O)c1c(NC(=O)c2cc(Cl)ccc2Cl)sc2c1CCCC2	i
COc1ccc(-c2ccc3nnc(CNC(=O)Cc4cccc(OC)c4)n3n2)cc1	i
COc1ccc(CC(=O)Nc2c(C(=O)N3CCN(c4ccccc4F)CC3)oc3ccccc23)cc1OC	11µM*
CCn1cc(S(=O)(=O)c2cccc(C)c2)c(=O)c2cc(F)c(N3CCCCC3C)cc21 (stereo not drawn)	26%
CN1C(=O)CC(C(=O)O)C12CCN(C/C=C/c1ccccc1)CC2 (stereo not drawn)	-5%
O=C(c1ccc2c(c1)OCO2)N1CCC2(CC1)COc1ccccc1CN2	1.3µM*
CCc1cc(=O)n(CC(=O)Nc2ccccc2C)c(-c2cccc(F)c2)n1	-13%
Cc1c(-c2cccc(NC(=O)Nc3ccc(Cl)cc3)c2)nc2ncccn12	-24%
CN(C)[C@@H]1CN(C(=O)c2cc(F)cc(F)c2)C[C@H]1CO	11%
